Experimental data from PubChem BioAssay (NCATS).
Records with an inconclusive call do not appear. Where a call stands in place of a potency, no number is given. Active and inactive are the calls of the source. Unless noted, calls follow the shape of the dose curve; as a rule, active = well fitted curve in the direction sought with a large enough effect; inconclusive = small, poorly fitted or top-dose-only effect, or another doubt; inactive = no such curve, though single readings can be large; an effect the other way counts as inactive or inconclusive.

Experiments:
[1] = target: Transient receptor potential cation channel subfamily V member 1 (Homo sapiens) (UniProt Q8NER1); assay: HTS Assay for Compounds that Act as Enhancers of the Vanilloid Receptor 1 (AID 488979)
Transient receptor potential cation channel subfamily V member 1 (Homo sapiens), sequence (Q8NER1 whole entry, looked up): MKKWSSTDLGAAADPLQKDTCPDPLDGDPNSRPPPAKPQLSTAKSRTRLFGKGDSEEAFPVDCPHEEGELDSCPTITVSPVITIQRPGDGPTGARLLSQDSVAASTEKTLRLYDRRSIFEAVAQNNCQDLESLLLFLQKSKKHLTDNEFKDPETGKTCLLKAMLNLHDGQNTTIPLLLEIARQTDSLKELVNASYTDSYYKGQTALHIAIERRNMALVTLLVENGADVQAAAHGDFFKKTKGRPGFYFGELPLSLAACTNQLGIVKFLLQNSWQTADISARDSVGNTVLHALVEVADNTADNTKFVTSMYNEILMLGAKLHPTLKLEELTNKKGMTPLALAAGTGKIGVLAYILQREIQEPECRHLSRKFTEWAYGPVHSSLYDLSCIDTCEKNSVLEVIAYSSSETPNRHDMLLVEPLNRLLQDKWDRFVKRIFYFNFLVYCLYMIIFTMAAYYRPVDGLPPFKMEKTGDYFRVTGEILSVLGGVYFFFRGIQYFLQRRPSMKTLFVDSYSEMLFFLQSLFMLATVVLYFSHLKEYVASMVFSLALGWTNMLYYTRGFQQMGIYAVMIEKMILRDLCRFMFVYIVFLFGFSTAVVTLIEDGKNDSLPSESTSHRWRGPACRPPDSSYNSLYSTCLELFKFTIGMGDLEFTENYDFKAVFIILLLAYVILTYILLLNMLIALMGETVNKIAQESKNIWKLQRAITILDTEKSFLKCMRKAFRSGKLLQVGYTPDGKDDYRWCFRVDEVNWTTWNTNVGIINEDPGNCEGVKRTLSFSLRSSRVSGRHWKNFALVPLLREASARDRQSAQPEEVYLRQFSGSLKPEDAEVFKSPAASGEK
In short: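 Calcium influx kinetics via Fluo-8 (480/520 nm) in TRPV1-expressing cells, 2000/well cultured overnight at 35.5C. Compound-alone read 3 min (agonist phase), followed by EC20 capsaicin challenge for 2 min (enhancer phase).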

[2] = target: Thyrotropin receptor (Homo sapiens) (UniProt P16473); assay: qHTS Assay for Antagonists of the Thyroid Stimulating Hormone Receptor (AID 488980); also: series mostly up to about 58 µM
Thyrotropin receptor (Homo sapiens), sequence (P16473 whole entry, looked up): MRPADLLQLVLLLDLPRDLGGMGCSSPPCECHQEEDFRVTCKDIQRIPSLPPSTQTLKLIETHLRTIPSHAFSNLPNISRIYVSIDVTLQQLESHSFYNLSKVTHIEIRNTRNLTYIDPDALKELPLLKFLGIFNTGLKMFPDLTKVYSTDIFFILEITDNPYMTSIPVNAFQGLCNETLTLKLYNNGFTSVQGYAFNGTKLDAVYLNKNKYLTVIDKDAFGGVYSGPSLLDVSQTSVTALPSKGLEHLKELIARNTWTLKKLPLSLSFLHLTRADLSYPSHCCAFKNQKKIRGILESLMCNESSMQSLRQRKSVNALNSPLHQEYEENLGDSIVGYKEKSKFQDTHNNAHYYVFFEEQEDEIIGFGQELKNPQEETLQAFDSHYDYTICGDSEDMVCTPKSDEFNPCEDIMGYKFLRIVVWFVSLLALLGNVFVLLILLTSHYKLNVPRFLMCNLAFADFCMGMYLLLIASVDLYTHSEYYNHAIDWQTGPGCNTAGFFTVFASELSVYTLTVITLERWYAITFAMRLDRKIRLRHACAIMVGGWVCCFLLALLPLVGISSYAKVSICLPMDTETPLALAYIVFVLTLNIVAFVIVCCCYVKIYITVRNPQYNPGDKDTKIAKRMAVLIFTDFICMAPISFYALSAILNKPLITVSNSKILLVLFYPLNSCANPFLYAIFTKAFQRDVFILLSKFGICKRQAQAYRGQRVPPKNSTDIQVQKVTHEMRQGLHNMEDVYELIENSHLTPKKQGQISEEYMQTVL
In short: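 TSHR-HEK293 cells; 70 uM RO 20-1724 PDE inhibitor; compound + EC80 TSH (4 nM final); anti-cAMP cryptate antibody/cAMP-d2 in lysis buffer, 30 min RT; HTRF 665/620 nm read.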

[3] = target: D(1A) dopamine receptor (Homo sapiens) (UniProt P21728); assay: HTS Assay for Allosteric Agonists of the Human D1 Dopamine Receptor: Primary Screen for Agonists (AID 488981)
D(1A) dopamine receptor (Homo sapiens), sequence (P21728 whole entry, looked up): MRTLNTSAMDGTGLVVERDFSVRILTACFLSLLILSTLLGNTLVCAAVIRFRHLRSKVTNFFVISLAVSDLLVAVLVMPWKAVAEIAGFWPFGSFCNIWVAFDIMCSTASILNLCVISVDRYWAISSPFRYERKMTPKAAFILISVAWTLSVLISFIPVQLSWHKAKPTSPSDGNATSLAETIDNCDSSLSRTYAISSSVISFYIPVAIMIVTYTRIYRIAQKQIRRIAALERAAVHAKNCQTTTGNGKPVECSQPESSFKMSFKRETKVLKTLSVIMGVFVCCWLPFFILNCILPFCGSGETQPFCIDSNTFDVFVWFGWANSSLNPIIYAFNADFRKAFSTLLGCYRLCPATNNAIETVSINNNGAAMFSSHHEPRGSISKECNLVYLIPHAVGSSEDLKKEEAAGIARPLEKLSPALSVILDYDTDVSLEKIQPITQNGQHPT
In short: (§1)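 Calcium flux in an inducible, force-coupled HEK293 Trex D1 line (overnight at 30 C): agonist mode is the 180 s kinetic read after compound; potentiator mode is the following 180 s read after dopamine at EC20.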

[4] = target: D(1A) dopamine receptor (Homo sapiens) (UniProt P21728); assay: HTS Assay for Allosteric Agonists of the Human D1 Dopamine Receptor: Primary Screen for Potentiators (AID 488982)
In short: as §1

[5] = target: D(1A) dopamine receptor (Homo sapiens) (UniProt P21728); assay: HTS Assay for Allosteric Agonists of the Human D1 Dopamine Receptor: Primary Screen for Antagonists (AID 488983);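 also: calcium flux response to an EC80 dopamine challenge measured with no-wash dye; nearly all actives have a fitted effect of over 65% in size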; also: potency is read from the fitted curve at half-maximal effect
In short: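 Tetracycline-induced HEK293 T-REx cells expressing force-coupled D1 were plated overnight at 30 C, dye-loaded for calcium, and read kinetically. Compounds were pinned in, then an EC80 dopamine challenge followed after 180 s to reveal antagonism.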

[6] = Validation screen for small molecules that induce genotoxicity in human embryonic kidney (HEK293T) cells expressing luciferase-tagged ELG1 (AID 493106)
In short: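 HEK293T cells expressing luciferase-tagged ELG1 were exposed to compound or DMSO vehicle for 16 hr at 37 °C, 5% CO2. Genotoxic stress raises ELG1 levels, so increased luciferase signal after ONE-Glo addition and 30 min at room temperature marks hits.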

[7] = target: ATPase family AAA domain-containing protein 5 (Homo sapiens) (UniProt Q96QE3); assay: Validation screen for small molecules that inhibit ELG1-dependent DNA repair in human embryonic kidney (HEK293T) cells expressing luciferase-tagged ELG1 (AID 493107);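 also: cells co-treated with the DNA-damaging agent 5-fluorouridine alongside compound; series mostly up to about 46 µM; inhibitors lower the ELG1-luciferase luminescence signal; nearly all actives have a fitted effect of over 70% in size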
In short: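 HEK293T cells expressing luciferase-tagged ELG1 were co-treated with 5-fluorouridine and compound or DMSO for 16 hr at 37 °C, 5% CO2. Luciferase activity was then read with ONE-Glo after 30 min at room temperature; suppressed signal indicates blocked ELG1 function.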

[8] = Nrf2 qHTS screen for inhibitors: Validation (AID 493153; active = well fitted inhibition curve with a large enough effect in the main read-out, with a control signal flat, not every such curve was filed as active); conditions: Potency: luciferase luminescence; viability change: measured here: cytotoxicity max response
In short: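 A549 cells carrying an ARE-driven firefly luciferase reporter, in 5% FBS OPTI-MEM, were treated with compounds in concentration-response for 18-24 h at 37°C. Viability was read by CellTiter-Fluor fluorescence, then Nrf2 activity by luciferase luminescence.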

[9] = qHTS for Inhibitors of Cell Surface uPA Generation: Validation Assay (AID 493164);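 also: RAW 264.7 macrophage cells exposed to compound for 18 h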
In short: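 RAW 264.7, 4000 cells/well, o/n plating; cpd 7-pt 1:5 dilution 2.45 nM–38.3 uM final; 18 h, 37 C/5% CO2; ATP-Lite, 5 s luminescence exposure.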

[10] = target: Galactokinase (Homo sapiens) (UniProt P51570); assay: qHTS Validation Assay for Inhibitors of Human Galactokinase (GALK) (AID 493189)
Galactokinase (Homo sapiens), sequence (P51570 whole entry, looked up): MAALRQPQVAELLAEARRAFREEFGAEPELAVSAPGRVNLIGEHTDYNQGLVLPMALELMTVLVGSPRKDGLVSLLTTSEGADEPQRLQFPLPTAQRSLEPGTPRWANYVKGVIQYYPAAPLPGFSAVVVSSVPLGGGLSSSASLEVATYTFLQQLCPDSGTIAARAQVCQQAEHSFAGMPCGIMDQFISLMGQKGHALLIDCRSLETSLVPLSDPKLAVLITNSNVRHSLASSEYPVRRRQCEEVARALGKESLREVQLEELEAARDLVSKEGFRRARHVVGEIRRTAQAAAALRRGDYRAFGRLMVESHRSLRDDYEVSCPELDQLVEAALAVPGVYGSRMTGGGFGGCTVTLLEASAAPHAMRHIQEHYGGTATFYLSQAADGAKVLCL
In short: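 Luminescence from leftover ATP (Kinase-Glo Plus, 10 min) served as read-out after a 1 h room-temperature reaction of 5 nM GALK, 100 uM galactose and 35 uM ATP at pH8.0.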

[11] = Validation screen for small molecules that induce DNA re-replication in SW480 colon adenocarcinoma cells (AID 504364); also: potency is read from the fitted curve at half-maximal effect
In short: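 SW480 cells seeded at 250 per well were exposed to compound or DMSO for 48 hr at 37 C, 5% CO2, then stained with Hoechst for 40 min. DNA content per nucleus was imaged (405 nm ex, 500-530 nm em).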

[12] = target: Peptidyl-prolyl cis-trans isomerase NIMA-interacting 1 (Homo sapiens) (UniProt Q13526); assay: qHTS Validation Assay to Find Inhibitors of Pin1 (AID 504536; active = well fitted inhibition curve with a large enough effect in the polarisation, with a control signal flat, not every such curve was filed as active; the % refers to the polarisation; also: potency is read from the fitted curve at half-maximal effect)
Peptidyl-prolyl cis-trans isomerase NIMA-interacting 1 (Homo sapiens), sequence (Q13526 whole entry, looked up): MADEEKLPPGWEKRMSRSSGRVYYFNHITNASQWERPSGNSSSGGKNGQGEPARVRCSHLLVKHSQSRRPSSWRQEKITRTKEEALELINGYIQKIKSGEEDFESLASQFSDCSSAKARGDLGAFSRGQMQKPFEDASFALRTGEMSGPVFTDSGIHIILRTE
In short: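 Fluorescence polarization competition: compounds (titration) displace HiFluor-488-labeled Pin1-1b peptide from Pin1 (0.3 uM final) in pH 7.5 HEPES buffer with DTT, 10 min at room temperature; %Activity normalized to no-enzyme wells, curves fitted.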

[13] = target: Phosphoglycerate kinase, glycosomal (Trypanosoma brucei brucei) (UniProt P07378); assay: qHTS Validation Assay to Find Inhibitors of Phosphoglycerate Kinase (AID 504547)
Phosphoglycerate kinase, glycosomal (Trypanosoma brucei brucei), sequence (P07378 whole entry, looked up): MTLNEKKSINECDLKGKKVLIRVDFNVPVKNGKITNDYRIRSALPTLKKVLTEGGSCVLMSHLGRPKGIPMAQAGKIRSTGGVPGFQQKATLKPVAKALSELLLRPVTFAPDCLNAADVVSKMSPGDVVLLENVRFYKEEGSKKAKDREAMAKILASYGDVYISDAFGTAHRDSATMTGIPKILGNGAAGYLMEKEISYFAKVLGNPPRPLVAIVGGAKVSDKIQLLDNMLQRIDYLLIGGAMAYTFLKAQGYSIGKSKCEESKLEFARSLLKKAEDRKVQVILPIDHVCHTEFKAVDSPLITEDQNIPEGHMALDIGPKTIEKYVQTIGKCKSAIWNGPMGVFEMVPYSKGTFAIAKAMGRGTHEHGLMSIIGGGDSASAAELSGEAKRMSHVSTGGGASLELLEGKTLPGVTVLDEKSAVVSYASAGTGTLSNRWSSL
In short: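 Inhibition of the enzyme is judged by a Kinase-Glo Plus luminescent signal following a one-hour incubation at room temperature. Because 1,3-BPG is unstable, it is made in situ by GAPDH at 100nM final; no-PGK wells define the baseline.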

[14] = target: phosphoglycerate mutase (Leishmania major) (UniProt Q4Q090); assay: qHTS Validation Assay to Find Inhibitors of Phosphoglycerate Mutase (AID 504548); conditions: Potency: inhibition qHTS; also: series mostly up to about 58 µM
phosphoglycerate mutase (Leishmania major), sequence (Q4Q090 1-553): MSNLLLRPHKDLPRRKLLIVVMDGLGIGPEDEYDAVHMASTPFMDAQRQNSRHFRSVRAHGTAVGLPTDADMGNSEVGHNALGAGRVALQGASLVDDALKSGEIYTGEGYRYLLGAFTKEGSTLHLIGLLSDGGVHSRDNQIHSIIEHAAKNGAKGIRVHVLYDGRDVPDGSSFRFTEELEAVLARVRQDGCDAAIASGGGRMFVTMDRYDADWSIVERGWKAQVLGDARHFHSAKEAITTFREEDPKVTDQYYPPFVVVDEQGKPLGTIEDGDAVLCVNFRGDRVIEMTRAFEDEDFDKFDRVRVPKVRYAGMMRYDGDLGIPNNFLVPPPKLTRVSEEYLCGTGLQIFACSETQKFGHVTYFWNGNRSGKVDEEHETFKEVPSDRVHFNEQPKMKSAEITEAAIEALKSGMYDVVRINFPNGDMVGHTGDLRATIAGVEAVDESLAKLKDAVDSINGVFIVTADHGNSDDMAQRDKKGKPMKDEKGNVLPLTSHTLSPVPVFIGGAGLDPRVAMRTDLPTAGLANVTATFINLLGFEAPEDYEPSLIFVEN
In short: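 Lm PGAM 1.25nM final; 100 mM TEA pH 7.6, 5 mM MgCl2, 0.01% Tween-20; 45 min RT; Kinase-GloPlus, 10 min; end-point luminescence. Enzyme-free wells as negative controls.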

[15] = target: Ubiquitin carboxyl-terminal hydrolase 1 (Homo sapiens) (UniProt O94782); assay: Inhibitors of USP1/UAF1: Pilot qHTS (AID 504865); also: nearly all actives have a fitted effect of over 35% in size; also: potency is read from the fitted curve at half-maximal effect
Ubiquitin carboxyl-terminal hydrolase 1 (Homo sapiens), sequence (O94782 whole entry, looked up): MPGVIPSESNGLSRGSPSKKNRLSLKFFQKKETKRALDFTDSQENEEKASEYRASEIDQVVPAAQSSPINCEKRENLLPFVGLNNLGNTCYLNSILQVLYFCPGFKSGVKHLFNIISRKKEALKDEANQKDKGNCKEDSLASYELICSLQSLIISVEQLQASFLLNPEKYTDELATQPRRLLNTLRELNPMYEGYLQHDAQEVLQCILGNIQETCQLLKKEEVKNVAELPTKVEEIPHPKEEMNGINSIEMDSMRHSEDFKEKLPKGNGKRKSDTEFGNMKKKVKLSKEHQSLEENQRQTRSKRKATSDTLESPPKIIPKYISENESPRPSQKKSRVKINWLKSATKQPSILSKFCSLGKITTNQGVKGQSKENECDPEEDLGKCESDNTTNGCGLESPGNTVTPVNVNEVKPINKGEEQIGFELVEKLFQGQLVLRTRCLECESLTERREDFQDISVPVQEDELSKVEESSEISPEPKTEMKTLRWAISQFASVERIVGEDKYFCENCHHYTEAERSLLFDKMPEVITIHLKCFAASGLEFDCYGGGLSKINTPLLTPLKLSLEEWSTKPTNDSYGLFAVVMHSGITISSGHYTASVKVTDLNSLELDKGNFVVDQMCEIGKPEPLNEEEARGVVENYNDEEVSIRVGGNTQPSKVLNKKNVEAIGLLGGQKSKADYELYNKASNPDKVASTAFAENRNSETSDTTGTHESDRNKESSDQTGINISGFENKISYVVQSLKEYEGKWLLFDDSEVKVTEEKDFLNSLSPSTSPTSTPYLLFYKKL
In short: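 1nM USP1/UAF1 + cpd, 15 min RT; start w/ Ub-Rho 150nM final; kinetic FL 480/540 nm, 6 reads q60 s. Buffer 50mM HEPES pH 7.8, 0.5mM EDTA, 1mM TCEP, 0.01% Tween-20, 0.1 mg/ml BSA.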

[16] = qHTS for Inhibitors of ATXN expression: Validation of Cytotoxic Assay (AID 588349)
In short: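 HEK293 cells were dosed with titrated compounds for 72 hr at 37 degrees C. Viability was read by CellTiter Glo luminescence, with intracellular ATP as the marker of cell survival.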

[17] = qHTS for Inhibitors of ATXN expression: Validation (AID 588378); also: series mostly up to about 57 µM; nearly all actives have a fitted effect of over 75% in size
In short: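 Cells: HEK293-ATXN2-FFLuc, phenol-red free DMEM, 2 h attachment. Compound pin-transfer, 24 h, 37 degrees C, 5% CO2. CellTiter-Fluor 30 min, Ex405/Em525; Bright-Glo 5 min, luminescence 2 s exposure.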

[18] = target: Thyrotropin-releasing hormone receptor (Homo sapiens) (UniProt P34981); assay: qHTS for Small Molecule Agonists and Allosteric Enhancers of Human TRH Receptor: Validation Screen for Agonists (AID 493127;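 active = calcium activation more than 3 SD above the typical response in the agonist read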;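 also: intracellular calcium rise by fluo-8 fluorescence before TRH EC20 addition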); conditions: TRH receptor agonist cell assay; at 2 µM; stronger effect = higher value
Thyrotropin-releasing hormone receptor (Homo sapiens), sequence (P34981 whole entry, looked up): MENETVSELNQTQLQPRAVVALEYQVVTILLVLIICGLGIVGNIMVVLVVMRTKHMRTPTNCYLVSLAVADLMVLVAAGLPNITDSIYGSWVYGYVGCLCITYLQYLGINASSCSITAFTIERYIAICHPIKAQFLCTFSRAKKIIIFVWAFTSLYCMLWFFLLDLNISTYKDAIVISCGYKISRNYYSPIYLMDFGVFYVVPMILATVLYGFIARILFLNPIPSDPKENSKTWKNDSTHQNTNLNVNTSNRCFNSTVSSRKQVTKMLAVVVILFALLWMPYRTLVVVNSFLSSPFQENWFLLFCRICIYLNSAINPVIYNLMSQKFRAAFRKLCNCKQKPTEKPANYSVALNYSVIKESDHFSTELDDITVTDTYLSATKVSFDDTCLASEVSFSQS
In short: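 TRHR-expressing cells were plated overnight in serum-containing medium, then loaded with fluo-8 calcium dye at room temperature for 30 min–1.5 h. After a 10 s baseline, compound was pin-transferred and calcium fluorescence (ex 480/em 530) read kinetically for agonist response.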

SMILES	outcome [1]	outcome [2]	Potency [3]	Potency [4]	Potency [5]	Potency [6]	Potency [7]	Potency [8]	viability change [8] [%]	outcome [9]	Potency [10]	Potency [11]	Potency [12]	Potency [13]	Potency [14]	Potency [15]	Potency [16]	Potency [17]	activation [18]
NC1CONC1=O (stereo not drawn)	inactive	inactive	inactive	inactive	inactive	inactive	inactive	inactive	2.91	inactive	inactive	inactive	inactive	inactive	inactive	inactive	inactive	inactive	
Cc1ccc2c(c1)C(N1CCN(C)CC1)=Nc1cccnc1N2	inactive	inactive	inactive	inactive	4.47 µM (active)	inactive		inactive	3.55	inactive	inactive	inactive	inactive	inactive	inactive		inactive	inactive	-0.312% (inactive)
N#Cc1cc2nc(O)c(O)nc2cc1[N+](=O)[O-]	inactive	inactive	inactive	inactive	inactive	inactive		inactive	-8.54	inactive	inactive	inactive	inactive		inactive	inactive	inactive	inactive	-2.94% (inactive)
Cc1ccccc1/C=C/C1=NCCN1	inactive	inactive	inactive	inactive	12.6 µM (active)	inactive		inactive	-20.2	inactive	inactive		inactive		inactive	inactive			0.5% (inactive)
C=CC[C@H](N)C(=O)O	inactive	inactive	inactive	inactive	inactive	inactive		inactive	-2.69		inactive	inactive	inactive	inactive	inactive		inactive	inactive	-3.19% (inactive)
COc1ccccc1N1CCN(CCCNc2c(C)c(=O)n(C)c(=O)n2C)CC1	inactive	inactive	inactive	inactive	inactive	inactive		inactive	3.58	inactive	inactive	inactive	inactive		inactive	inactive	inactive	inactive	0.0625% (inactive)
CC(N)=NCCCC[C@@H](N)C(=O)O	inactive	inactive	inactive	inactive	inactive	inactive		inactive	-0.552	inactive	inactive	inactive	inactive		inactive	inactive	inactive	inactive	1.31% (inactive)
CC(=O)/C(C)=N/O	inactive	inactive	inactive	inactive	inactive	inactive		inactive	20.6	inactive	inactive	inactive		inactive		inactive	inactive	inactive	0.0625% (inactive)
CNCCNS(=O)(=O)c1cccc2cnccc12	inactive	inactive	inactive	inactive	inactive	inactive					inactive	inactive	inactive	inactive	inactive	inactive	inactive		1.44% (inactive)
c1ccc(CN2CCC3(CCCc4ccccc43)CC2)cc1	inactive	inactive	inactive	inactive	inactive	inactive		inactive	-10.2	inactive	inactive	inactive	inactive	inactive	inactive	inactive			-8.25% (inactive)
CC(N)(Cc1ccc(O)cc1)C(=O)O (stereo not drawn)	inactive	inactive	inactive	inactive	inactive	inactive		inactive	11.6		inactive	inactive		inactive	inactive	inactive	inactive	inactive	
N[C@@H](Cc1ccc(O)c(I)c1)C(=O)O	inactive	inactive	inactive	inactive	inactive		inactive	inactive	-2.22	inactive	inactive	inactive	inactive	inactive	inactive	inactive	inactive	inactive	1.19% (inactive)
CC(C)(C)NCC(O)COc1cccc2[nH]c(=O)[nH]c12 (stereo not drawn)	inactive	inactive	inactive	inactive	inactive	inactive		inactive	-1.12		inactive	inactive	inactive	inactive	inactive	inactive	inactive	inactive	1.12% (inactive)
O=C1NC(=O)c2cc(Nc3ccccc3)c(Nc3ccccc3)cc21	inactive	inactive	inactive	inactive	inactive	inactive				inactive	inactive	inactive	inactive	inactive	inactive		inactive		6% (inactive)
O=c1cc(-c2ccccc2)[nH]c2nc(Cl)ccc12	inactive	inactive	inactive	inactive	inactive	inactive		inactive	-13.6		inactive	1.84 µM (active)		inactive	inactive		inactive	inactive	-0.438% (inactive)
CCCCCCCCCCCCCCSCC(=O)O	inactive	inactive	inactive	inactive	inactive	inactive		inactive	0.626	inactive	inactive	inactive	23.9 µM (active)		inactive	25.1 µM (active)	inactive	inactive	0.688% (inactive)
